According to PubChem BioAssay (NCATS):
Results filed as inconclusive are left out. Activity calls are given as the source filed them. Calls come from the whole dose curve; as a rule, active = well fitted curve in the direction sought with a large enough effect; inconclusive = small, poorly fitted or top-dose-only effect, or another doubt; inactive = no such curve, though single readings can be large; an effect the other way counts as inactive or inconclusive.

Key:
CRL-7250 [1] = experiment: Cytotoxic Profiling of Annotated Libraries Using Quantitative High-Throughput Screening (AID 1296008); conditions: Five cell lines viability, CellTiter-Glo ATP luminescence, 48-72 h; max response: active compounds read low; note: nearly all actives have a fitted effect of over 60% in size; for max response: % is set by controls: 0 for no effect and ±100 for the full control effect
Outline: (§1)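 Cytotoxicity was measured as CellTiter-Glo ATP luminescence, read after 10 min at room temperature. Compound treatment of the cells lasted 48 or 72 hr at 37 degrees Celsius in a qHTS format.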

HEK293 = experiment: as above; conditions: Five cell lines viability, CellTiter-Glo ATP luminescence, 48-72 h; max response: active compounds read low
Outline: as §1

HaCat [2] = experiment: as above; conditions: Five cell lines viability, CellTiter-Glo ATP luminescence, 48-72 h; max response: active compounds read low
Outline: as §1

NIH3T3 [3] = experiment: as above; conditions: Five cell lines viability, CellTiter-Glo ATP luminescence, 48-72 h; max response: active compounds read low
Outline: as §1

CRL-7250 [4] = experiment: qHTS assay to identify novel small-molecules to repurpose for Merkel cell carcinoma treatment (AID 1296009); conditions: MCC and control cell lines, CellTiter-Glo viability, 72 h; at 44.8 µM (top of the series) unless noted; note: nearly all actives have a fitted effect of over 60% in size; note: potency is the fitted concentration of half-maximal effect
Outline: (§2)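 Cell viability, measured as CellTiter-Glo luminescence, was normalized between DMSO and no-cell wells. The cells had been exposed to 8- or 11-point compound dilutions for 72 hr at 37 degree celsius.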

HACAT [5] = experiment: as above; conditions: MCC and control cell lines, CellTiter-Glo viability, 72 h; at 44.8 µM (top of the series) unless noted
Outline: as §2

HEK293T = experiment: as above; conditions: MCC and control cell lines, CellTiter-Glo viability, 72 h; at 44.8 µM (top of the series) unless noted
Outline: as §2

MCC-13 = experiment: as above; conditions: MCC and control cell lines, CellTiter-Glo viability, 72 h; series mostly up to 46 µM
Outline: as §2

MKL-1 = experiment: as above; conditions: MCC and control cell lines, CellTiter-Glo viability, 72 h; series mostly up to 46 µM
Outline: as §2

MKL-2 = experiment: as above; conditions: MCC and control cell lines, CellTiter-Glo viability, 72 h; series mostly up to 46 µM
Outline: as §2

UISO = experiment: as above; conditions: MCC and control cell lines, CellTiter-Glo viability, 72 h; series mostly up to 46 µM
Outline: as §2

WaGa = experiment: as above; conditions: MCC and control cell lines, CellTiter-Glo viability, 72 h; series mostly up to 46 µM
Outline: as §2

C33A = experiment: Primary qHTS to identify gynecologic anti-cancer compounds using libraries of approved drugs and bioactive compounds (AID 1345084); conditions: Gynecologic cancer cell panel viability, ATPlite luminescence, 48 h; series mostly up to 57.5 µM; note: % is set by controls: 0 for no effect and ±100 for the full control effect; nearly all actives have a fitted effect of over 55% in size
Outline: (§3)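 Luminescence from the ATPlite ATP-monitoring reagent indicates viable cell number; lower signal means cytotoxicity. Cells received compound 16 h after seeding and were exposed for 48 h across five concentrations.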

CASKI = experiment: as above; conditions: Gynecologic cancer cell panel viability, ATPlite luminescence, 48 h; series mostly up to 57.5 µM
Outline: as §3

KB-3-1 = experiment: Cytotoxic Profiling of Annotated Libraries Using Quantitative High-Throughput Screening (AID 1296008); conditions: Five cell lines viability, CellTiter-Glo ATP luminescence, 48-72 h; max response: active compounds read low; note: nearly all actives have a fitted effect of over 60% in size; for max response: % is set by controls: 0 for no effect and ±100 for the full control effect
Outline: as §1

TAB165 = experiment: qHTS profiling for inhibitors of Plasmodium falciparum proliferation (AID 504749); conditions: P. falciparum in erythrocytes, SYBR Green DNA, 72 h; series mostly up to 28.7 µM
Outline: (§4)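 SYBR Green fluorescence of parasite DNA, read after lysis and overnight dark incubation, measured growth over 72 h in erythrocyte culture at 0.3% parasitemia and 2.5% hematocrit. Data normalised to DMSO and 0.29 uM artemisinin, with plate-drift correction.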

W2 = experiment: as above; conditions: P. falciparum in erythrocytes, SYBR Green DNA, 72 h; series mostly up to 28.7 µM
Outline: as §4

MCC-26 = experiment: qHTS assay to identify novel small-molecules to repurpose for Merkel cell carcinoma treatment (AID 1296009); conditions: MCC and control cell lines, CellTiter-Glo viability, 72 h; series mostly up to 46 µM; note: nearly all actives have a fitted effect of over 60% in size; note: potency is the fitted concentration of half-maximal effect
Outline: as §2

CAOV3 = experiment: Primary qHTS to identify gynecologic anti-cancer compounds using libraries of approved drugs and bioactive compounds (AID 1345084); conditions: Gynecologic cancer cell panel viability, ATPlite luminescence, 48 h; series mostly up to 57.5 µM; note: % is set by controls: 0 for no effect and ±100 for the full control effect; nearly all actives have a fitted effect of over 55% in size
Outline: as §3

NIH3T3 [6] = experiment: qHTS assay to identify novel small-molecules to repurpose for Merkel cell carcinoma treatment (AID 1296009); conditions: MCC and control cell lines, CellTiter-Glo viability, 72 h; at 44.8 µM (top of the series) unless noted; note: nearly all actives have a fitted effect of over 60% in size; note: potency is the fitted concentration of half-maximal effect
Outline: as §2

CC(C)(N)Cc1ccccc1Cl
inactive: outcome (CRL-7250 [1]) | outcome (HEK293) | outcome (HaCat [2]) | max response (NIH3T3 [3]) -1.53% | outcome (CRL-7250 [4]) | outcome (HACAT [5]) | outcome (HEK293T) | outcome (MCC-13) | Potency (MKL-1) | Potency (MKL-2) | Potency (UISO) | Potency (WaGa) | Potency (C33A) | outcome (CASKI)

COc1cc(CCN)cc(OC)c1OC
inactive: max response (CRL-7250 [1]) -14.6% | max response (HEK293) -9.62% | max response (HaCat [2]) -15.9% | max response (KB-3-1) 2.38% | max response (NIH3T3 [3]) -22.5% | outcome (MCC-13) | Potency (MKL-1) | Potency (UISO) | Potency (WaGa) | Potency (C33A) | outcome (CASKI)

Cc1ncsc1CCCl
inactive: Potency (TAB165) | Potency (W2) | max response (CRL-7250 [1]) 3.36% | max response (HEK293) -8.24% | max response (HaCat [2]) -12.7% | max response (KB-3-1) 6.67% | max response (NIH3T3 [3]) 0.655% | outcome (MCC-13) | Potency (MCC-26) | Potency (MKL-1) | Potency (MKL-2) | Potency (UISO) | Potency (WaGa) | Potency (C33A) | outcome (CAOV3) | outcome (CASKI)

Clc1cccc(SC2CCNCC2)n1
inactive: Potency (TAB165) | Potency (W2) | max response (CRL-7250 [1]) -0.448% | max response (HEK293) 1.87% | max response (HaCat [2]) -6.24% | max response (KB-3-1) -11.2% | max response (NIH3T3 [3]) 4.41% | outcome (MCC-13) | Potency (MCC-26) | Potency (MKL-1) | Potency (MKL-2) | Potency (UISO) | Potency (WaGa) | Potency (C33A) | outcome (CASKI)

COP(=S)(OC)Oc1ccc(SC)c(C)c1
inactive: Potency (TAB165) | Potency (W2) | max response (CRL-7250 [1]) -0.812% | max response (HEK293) -0.0428% | max response (HaCat [2]) -0.754% | max response (KB-3-1) -16.5% | max response (NIH3T3 [3]) -0.878% | outcome (MCC-13) | Potency (MCC-26) | Potency (MKL-1) | Potency (MKL-2) | Potency (UISO) | Potency (WaGa) | Potency (C33A) | outcome (CASKI)

CCC(C)C(C)(COC(N)=O)COC(N)=O (stereo not given)
inactive: max response (CRL-7250 [1]) 1.47% | outcome (HEK293) | max response (HaCat [2]) -3.56% | outcome (NIH3T3 [3]) | outcome (HEK293T) | outcome (MCC-13) | Potency (MCC-26) | Potency (MKL-1) | Potency (MKL-2) | outcome (NIH3T3 [6]) | Potency (UISO) | Potency (WaGa) | Potency (C33A) | outcome (CAOV3) | outcome (CASKI)

CCCN(CCC)C(=O)Cc1c(-c2ccc(Cl)cc2)nc2ccc(Cl)cn12
inactive: max response (CRL-7250 [1]) 0.585% | max response (HaCat [2]) -9.95% | max response (KB-3-1) -8.04% | max response (NIH3T3 [3]) 0.9% | outcome (MCC-13) | Potency (MKL-1) | Potency (MKL-2) | Potency (UISO) | Potency (WaGa) | Potency (C33A) | outcome (CAOV3) | outcome (CASKI)

ClCCN1CCCC1
inactive: max response (CRL-7250 [1]) -0.393% | outcome (HEK293) | outcome (HaCat [2]) | outcome (NIH3T3 [3]) | outcome (HACAT [5]) | outcome (HEK293T) | outcome (MCC-13) | Potency (MCC-26) | Potency (MKL-1) | Potency (MKL-2) | outcome (NIH3T3 [6]) | Potency (UISO) | Potency (WaGa) | Potency (C33A) | outcome (CASKI)

COC(=O)C(Cl)C(=O)OC
inactive: max response (CRL-7250 [1]) -1.36% | outcome (HEK293) | max response (KB-3-1) -12.1% | max response (NIH3T3 [3]) -7.3% | outcome (HEK293T) | outcome (MCC-13) | Potency (MKL-1) | Potency (MKL-2) | Potency (UISO) | Potency (WaGa) | Potency (C33A) | outcome (CASKI)

CC(Cc1ccccc1)N(C)Cc1ccco1 (stereo not given)
inactive: max response (CRL-7250 [1]) -3.65% | max response (HEK293) -5.17% | outcome (HaCat [2]) | max response (NIH3T3 [3]) -7.67% | outcome (HACAT [5]) | outcome (MCC-13) | Potency (MCC-26) | Potency (MKL-1) | Potency (MKL-2) | Potency (UISO) | Potency (WaGa) | Potency (C33A) | outcome (CAOV3) | outcome (CASKI)

O=C(CCCN1CCC2(CC1)C(=O)NCN2c1ccccc1)c1ccc(F)cc1
inactive: max response (CRL-7250 [1]) -1.53% | outcome (HaCat [2]) | max response (KB-3-1) -7.2% | outcome (NIH3T3 [3]) | outcome (HACAT [5]) | outcome (MCC-13) | Potency (MKL-1) | Potency (MKL-2) | outcome (NIH3T3 [6]) | Potency (UISO) | Potency (WaGa) | Potency (C33A) | outcome (CAOV3) | outcome (CASKI)

O=C1OC(CCN2CCCCC2)OC1(c1ccccc1)c1ccccc1 (stereo not given)
active: Potency (MKL-1) 21.1 µM | Potency (MKL-2) 6.68 µM
inactive: max response (CRL-7250 [1]) -20% | max response (HaCat [2]) 4.71% | Potency (MCC-26) | Potency (C33A) | outcome (CASKI)

CN1CC[C@]23c4c5ccc(O)c4O[C@H]2[C@@H](O)C=C[C@H]3[C@H]1C5
inactive: max response (CRL-7250 [1]) -11.3% | outcome (HaCat [2]) | max response (KB-3-1) -4.72% | max response (NIH3T3 [3]) -4.09% | outcome (HACAT [5]) inactive [at 92 µM] | outcome (MCC-13) | Potency (MCC-26) | Potency (C33A) | outcome (CAOV3) | outcome (CASKI)

C[C@]12Cc3cn[nH]c3C[C@@H]1CC[C@@H]1[C@@H]2CC[C@@]2(C)[C@H]1CC[C@]2(C)O
inactive: max response (CRL-7250 [1]) 0.607% | max response (HaCat [2]) 2.06% | max response (NIH3T3 [3]) 3.99% | outcome (MCC-13) | Potency (MCC-26) | Potency (MKL-1) | Potency (MKL-2) | Potency (WaGa) | Potency (C33A) | outcome (CAOV3) | outcome (CASKI)

C=CCC1(C(C)CC)C(=O)NC(=O)NC1=O (stereo not given)
inactive: outcome (CRL-7250 [1]) | max response (HEK293) 4.61% | max response (HaCat [2]) 2.69% | outcome (NIH3T3 [3]) | outcome (CRL-7250 [4]) | outcome (MCC-13) | Potency (MCC-26) | Potency (MKL-1) | Potency (MKL-2) | outcome (NIH3T3 [6]) | Potency (UISO) | Potency (WaGa) | Potency (C33A) | outcome (CASKI)
